Data taken from PubChem BioAssay AID1259421 (Broad Institute, 2018).
“And” between values parts separate entries of the source, which are not always exact repeats. Equal values may be shown once. The campaign covered roughly 6,400 compounds. About 610 (9.5%) were called active. The sample holds actives, similar compounds and a random draw of the others, so the mix is not that of the screen. Rule as the data show it: active = activity change below about -70%; inconclusive = no clear call, values can overlap the other calls; inactive = above that. Where a structure was tested more than once in an assay, its records may differ in their call.

test: Toxoplasma gondii ME49Luc growth in HeLa cells, luciferase, no IFN-y, primary screen (AID 1259421); settings: T. gondii ME49Luc in HeLa, 72 h, stronger effect = lower value, concentration not given here

Row | SMILES | activity change, negative = inhibition
1 | S=c1ccss1 | 1.03% (inactive)
2 | CCCCOc1c(C(=O)c2c(F)cc(C)cc2F)cnc2n[nH]cc12 | -88.2% (active)
3 | COC[C@@H](c1ccc(C(F)(F)F)cc1)N1CCN(C2(C)CCN(C(=O)c3c(C)ncnc3C)CC2)C[C@@H]1C | 5.59% (inactive)
4 | O=C(OC1C[C@@H]2CC3C[C@H](C1)N2CC3=O)c1c[nH]c2ccccc12 (some centres undefined) | -0.997% (inactive)
5 | CCC[C@@]1(CCc2ccccc2)CC(=O)C([C@H](CC)c2cccc(NS(=O)(=O)c3ccc(C(F)(F)F)cn3)c2)C(=O)O1 (some centres undefined) | 10.4% (inactive)
6 | Cc1oc2nc3c(c(NC(=O)CN4CCCC4=O)c2c1C)CCCC3 | 1.4% (inactive)
7 | COc1ccc(CCN(C)CCCC(C#N)(c2cc(OC)c(OC)c(OC)c2)C(C)C)cc1OC (centres undefined) | 41.7% (inactive)
8 | CC(CCCCC(=O)Nc1ccc(C(F)(F)F)cc1)NCCc1cnc[nH]1 (centres undefined) | -0.447% (inactive) and -3.16% (inactive)
9 | CCCCCCCCCCCCCCOS(=O)(=O)O | 8.96% (inactive)
10 | COc1ccc(CCN2CCN(CCCc3ccccc3)CC2)cc1OC | -27.2% (inactive)
11 | Clc1ccccc1C(c1ccccc1)(c1ccccc1)n1ccnc1 | -38.2% (inactive) and -91% (active)
12 | CCCCc1oc2ccc(NS(C)(=O)=O)cc2c1C(=O)c1ccc(OCCCN(CCCC)CCCC)cc1 | -83.6% (active)
13 | CCN(CC)CC1CCCCN1CC(=O)N1c2ccccc2C(=O)Nc2cccnc21 (centres undefined) | 5.74% (inactive) and 8.21% (inactive)
14 | CO/N=C(/C(=O)NC1C(=O)N2C(C(=O)O)=C(CSc3nc(=O)c(=O)[nH]n3C)CSC12)c1csc(N)n1 (centres undefined) | -0.639% (inactive)
15 | NC(=O)c1ccc([N+](=O)[O-])cc1Cl | 17.4% (inactive) and 18.6% (inactive)
16 | C[C@@H](Oc1cc(-n2cnc3ccc(CN4CCN(C)CC4)cc32)sc1C(N)=O)c1ccccc1C(F)(F)F | -75.7% (active)
17 | NC(=O)C(c1ccccc1)(c1ccc(F)cc1)c1ccc(F)cc1 | 1.76% (inactive)
18 | COc1cc(OC)c2c(OC)c(-c3ccc4c(c3)OCO4)c(=O)oc2c1 | -77.7% (active)
19 | COC(=O)C1[C@H]2C[C@H]3c4[nH]c5ccccc5c4CCN3C[C@@H]2CC[C@@H]1O (some centres undefined) | -3.89% (inactive)
20 | c1ccc(-c2nn3c(c2-c2ccnc4cc(OCCN5CCOCC5)ccc24)CCC3)nc1 | -32.4% (inactive)
21 | NC(=O)C1CC2(NC(=O)NC2=O)c2cc(F)ccc2O1 (centres undefined) | 12.6% (inactive)
22 | CO[C@@H]1[C@@H](O[C@@H]2O[C@H](C)[C@@H](O[C@H]3C[C@@](C)(OC(=O)CC(C)C)[C@@H](O)[C@H](C)O3)[C@H](N(C)C)[C@H]2O)[C@@H](CC=O)C[C@@H](C)[C@@H](O)/C=C/C=C/C[C@@H](C)OC(=O)C[C@H]1OC(C)=O | -10.6% (inactive)
23 | CC(C)(N)C(=O)N[C@H](COCc1ccccc1)C(=O)N1CCC2(CC1)CN(S(C)(=O)=O)c1ccccc12 | 5.12% (inactive)
24 | Cn1cc(-c2cnc3ccc4ccc(CS(=O)(=O)NCc5ccccn5)cc4c(=O)c3c2)cn1 | -4.03% (inactive)
25 | O=C(/C=C/c1ccc(O)c(O)c1)O[C@@H]1C[C@](OC(=O)/C=C/c2ccc(O)c(O)c2)(C(=O)O)C[C@@H](O)[C@H]1O | 2.12% (inactive)
26 | CO[C@@H]1COCC[C@@H]1N[C@@H]1CC[C@@](C(=O)N2CCc3ncc(C(F)(F)F)cc3C2)(C(C)C)C1 | 3.98% (inactive)
27 | O=C(O)CCC1CCC(c2cc(F)ccc2F)(S(=O)(=O)c2ccc(Cl)cc2)CC1 (centres undefined) | 7.06% (inactive)

Row | SMILES | activity change, negative = inhibition
28 | CN(CCOc1ccc(CC(Nc2ccccc2C(=O)c2ccccc2)C(=O)O)cc1)c1ccccn1 (centres undefined) | 1.37% (inactive)
29 | CC1=CC(=O)CC(C)(C)[C@@]1(O)/C=C/C(C)=C\C(=O)O | 0.0395% (inactive)
30 | Cc1nc2ccc(CN(C)c3ccc(C(=O)N[C@@H](CCC(=O)O)C(=O)O)s3)cc2c(=O)[nH]1 | -4.51% (inactive)
31 | C[N+](C)(C)C[C@H](O)CC(=O)O | 9.13% (inactive)
32 | CC[C@@]1(O)C(=O)OCc2c1cc1n(c2=O)Cc2cc3c(CN(C)C)c(O)ccc3nc2-1 | -89.6% (active)
33 | CCCSc1nc(N[C@@H]2C[C@@H]2c2ccc(F)c(F)c2)c2nnn([C@@H]3C[C@H](OCCO)[C@H](O)[C@H]3O)c2n1 | 5.35% (inactive)
34 | O=c1[nH]c2cc(Cl)c(Cl)c([N+](=O)[O-])c2[nH]c1=O | 7.55% (inactive)
35 | O=[N+]([O-])c1nccn1CC(O)CN1CCCCC1 (centres undefined) | -0.914% (inactive)
36 | CCCCCCOC(=O)/N=C(/N)c1ccc(NCc2nc3cc(C(=O)N(CCC(=O)OCC)c4ccccn4)ccc3n2C)cc1 | 13.2% (inactive)
37 | CC(=O)NC1C(O)OC(COS(=O)(=O)O)C(OC2OC(C(=O)O)C(OC3OC(CO)C(OC4OC(C(=O)O)C(O)C(O)C4OS(=O)(=O)O)C(OS(=O)(=O)O)C3NS(=O)(=O)O)C(O)C2OS(=O)(=O)O)C1O (centres undefined) | 9.64% (inactive)
38 | COc1cc(OC2CCN(C)CC2)ccc1Nc1ncc2c(n1)n(C1CCCC1)c(=O)n2C | -32% (inactive)
39 | CC(=O)Nc1ccc(S(=O)(=O)Nc2onc(C)c2C)cc1 | 6.51% (inactive)
40 | C#Cc1cccc(Nc2ncnc3cc(OCCOC)c(OCCO)cc23)c1 | -30.3% (inactive)
41 | Cc1cccc(/C=C/c2ccccc2)n1 | 35.7% (inactive)
42 | CCOC(=O)[C@H](CCc1ccccc1)N[C@H](C)C(=O)N1C2CCCCC2C[C@H]1C(=O)O (some centres undefined) | 14.3% (inactive) and 13.5% (inactive)
43 | CC(C)C1C(=O)N(S(C)(=O)=O)[C@@H]2CCN(C(=O)/C=C/CN3CCCCC3)[C@@H]12 (some centres undefined) | 12% (inactive)
44 | C[C@@H]1CC[C@H]2[C@@H](C)C(O)O[C@@H]3O[C@]4(C)CC[C@@H]1[C@]32OO4 (some centres undefined) | -85.4% (active)
45 | COc1ccc(-c2ccc3ncc4c(c3c2)n(-c2ccc(N3CCNCC3)c(C(F)(F)F)c2)c(=O)n4C)cn1 | -88.5% (active)
46 | CN1CCN(S(=O)(=O)c2ccc(-c3cnc(N)c(C(=O)Nc4cccnc4)n3)cc2)CC1 | -77.6% (active)
47 | OC(CCl)CN1CC[N+]2(CC1)CC[N+]1(CCN(CC(O)CCl)CC1)CC2 (centres undefined) | 9.78% (inactive)
48 | O=C(O)/C=C1\CCCc2ccccc2C1O (centres undefined) | 14% (inactive) and 4.55% (inactive)
49 | N[C@@H](C(=O)O)[C@@H](OCc1ccccc1)C(=O)O (racemic) | 8.74% (inactive)
50 | O=C1C(c2c(O)[nH]c3ccccc23)=Nc2ccccc21 | -5.14% (inactive)
51 | NCCCC[C@H](NC(=O)[C@@H](Cc1cc(Br)c(O)c(Br)c1)NC(=O)N1CCC(N2Cc3ccccc3NC2=O)CC1)C(=O)N1CCN(c2ccncc2)CC1 | 15.1% (inactive)
52 | COc1cccc2c1C(=O)c1c(O)c3c(c(O)c1C2=O)C[C@@](O)(C(=O)CO)C[C@@H]3OC1C[C@H](N)[C@H](O)[C@H](C)O1 (some centres undefined) | -87.6% (active)
53 | COc1ccc(/C=C\c2cc(OC)c(OC)c(OC)c2)cc1OP(=O)(O)O | -67.2% (inactive)
54 | O=C1C=CC(=O)C2=C1C1c3ccccc3C2c2ccccc21 | -2.66% (inactive)

Row | SMILES | activity change, negative = inhibition
55 | COC(=O)C[C@H]1C(C)(C)C(=O)[C@@H]2CC3=C(CC[C@]4(C)C3=CC(=O)O[C@H]4c3ccoc3)[C@@]1(C)C2=O | 16.4% (inactive)
56 | O=C(Nc1cccnn1)N1CCC(=Cc2cccc(Oc3ccc(C(F)(F)F)cn3)c2)CC1 | -18.9% (inactive)
57 | CC(=O)OCC(=O)[C@H]1CCC2C3CCC4=CC(=O)CC[C@]4(C)C3CC[C@@]21C (some centres undefined) | 0.487% (inactive)
58 | CCOC(=O)Nc1c[n+](N2CCOCC2)no1 | 8.47% (inactive)
59 | COc1ccc(CNc2nc(N3CCC[C@H]3CO)ncc2C(=O)NCc2ncccn2)cc1Cl | -6.59% (inactive)
60 | Cc1cn(-c2cc(NC(=O)c3ccc(C)c(Nc4nccc(-c5cccnc5)n4)c3)cc(C(F)(F)F)c2)cn1 | -85.2% (active) and -76.5% (active)
61 | CC(C)(C)c1cc(O)c(C(C)(C)C)cc1O | 7.89% (inactive)
62 | COc1ccc(Cl)cc1NC(=O)Nc1cc(C)nc2ccccc12 | -81.5% (active) and -81.1% (active)
63 | CCOC(=O)C1=C(N)Oc2ccc(Br)cc2[C@H]1[C@H](C#N)C(=O)OCC | -65.8% (inactive)
64 | C[C@@H]1CN(Cc2ncccn2)C[C@H]1c1nc2c(cnn2C2CCOCC2)c(=O)[nH]1 | 4.49% (inactive)
65 | COc1ccc(C(=O)NCc2ccc(OCCN(C)C)cc2)cc1OC | -2.71% (inactive)
66 | COc1cccc(-c2ccc([C@@H](Oc3cc(-c4ccc(C[C@H](N)C(=O)O)cc4)nc(N)n3)C(F)(F)F)cc2)c1 | 21.9% (inactive)
67 | CCCC(=O)O | 16.3% (inactive) and 10.7% (inactive)
68 | C=C1/C(=C\C=C2\CCC[C@]3(C)[C@@H]([C@H](C)CCCC(C)C)CC[C@@H]23)C[C@@H](O)C[C@@H]1O | -54.9% (inactive)
69 | Oc1ccc(-c2nc3cc(O)cc(Br)c3o2)cc1 | -55.9% (inactive)
70 | Cc1ccnc(NC(=O)C(C)c2cccc(C(=O)c3ccccc3)c2)c1 (centres undefined) | 48.4% (inactive)
71 | CCC(=O)O[C@]1(C(=O)CO)CC[C@H]2[C@@H]3CCC4=CC(=O)CC[C@]4(C)[C@H]3CC[C@@]21C | -9.17% (inactive)
72 | COc1ccc(C[C@H](NC(=O)[C@H](C)NC(=O)CN2CCOCC2)C(=O)N[C@@H](Cc2ccccc2)C(=O)[C@]2(C)CO2)cc1 | -76% (active)
73 | CC1(COc2ccc(CC3SC(=O)NC3=O)cc2)CCCCC1 (centres undefined) | 54.6% (inactive) and 38.2% (inactive)
74 | CCOc1ccc(-n2c([C@@H](C)N(Cc3cccnc3)C(=O)Cc3ccc(OC(F)(F)F)cc3)nc3ncccc3c2=O)cc1 | -0.654% (inactive)
75 | N#CC[C@H](C1CCCC1)n1cc(-c2ncnc3[nH]ccc23)cn1 | 27.9% (inactive) and 17.6% (inactive)
76 | CNC(=O)c1c(F)cccc1Nc1nc(Nc2cc3c(cc2OC)CCN3C(=O)CN(C)C)nc2[nH]ccc12 | -10.7% (inactive)
77 | CCCCC/C=C\C/C=C\C/C=C\CCCCCCC(=O)O | 4.57% (inactive)
78 | CC[C@@H](C(=O)C(C)[C@@H](O)[C@H](C)CCc1ccc(C)c(O)c1C(=O)O)C1OC(CC)(C2CC[C@](O)(CC)[C@H](C)O2)C[C@@H]1C (some centres undefined) | -85.8% (active)
79 | CC1(C)C(=O)N=C2c3ccccc3C(=O)C(=O)C21 (centres undefined) | -89.1% (active)
